Reference: PubChem BioAssay AID1851 (National Center for Advancing Translational Sciences (NCATS), 2009)
“And” between values parts separate entries of the source, which are not always exact repeats. Equal values may be shown once. Out of some 16,000 compounds screened, about 5,100 (32%) were called active. Inconclusive results (about 25%) are left out. The call rests on the fitted dose curve; in most records, active means well fitted curve in the direction sought with a large enough effect; inconclusive means small, poorly fitted or top-dose-only effect, or effect the other way; inactive means no such curve, though single readings can be large or run the other way. This is one part of the list.

Biological target: Cytochrome P450 3A4 (Homo sapiens) (UniProt P08684)
Sequence (P08684 whole entry, looked up): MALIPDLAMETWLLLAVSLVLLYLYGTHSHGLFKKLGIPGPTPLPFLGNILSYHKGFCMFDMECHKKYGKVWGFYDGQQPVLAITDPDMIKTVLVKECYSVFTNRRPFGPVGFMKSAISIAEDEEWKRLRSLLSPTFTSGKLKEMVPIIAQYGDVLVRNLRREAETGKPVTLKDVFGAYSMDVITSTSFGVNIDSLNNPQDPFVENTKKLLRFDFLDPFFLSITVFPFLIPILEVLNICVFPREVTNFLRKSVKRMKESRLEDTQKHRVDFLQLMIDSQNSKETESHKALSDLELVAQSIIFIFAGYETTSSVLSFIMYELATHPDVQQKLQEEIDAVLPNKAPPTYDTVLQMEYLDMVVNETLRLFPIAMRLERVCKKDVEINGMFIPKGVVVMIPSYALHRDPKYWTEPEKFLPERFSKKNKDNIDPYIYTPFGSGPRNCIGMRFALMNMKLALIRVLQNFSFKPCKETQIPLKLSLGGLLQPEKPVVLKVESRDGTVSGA
Experiment: Cytochrome panel assay with activity outcomes
Settings: recombinant CYP, pro-luciferin dealkylation, luminescence, p450-cyp3a4; series mostly up to 57.1 µM; activity, negative = inhibition: at the top concentration
On the % scale 0 is the no-effect control and ±100 the full control effect.

AC50, inactive:
C[C@@](N)(Cc1ccc(O)cc1)C(=O)O, C[C@@H](CN1c2ccccc2Sc2ccccc21)N(C)C

AC50, active:
COc1ccc2[nH]cc(CCNc3ccnc(-c4ccccc4Cl)n3)c2c1 2 µM, Cc1ccccc1CSc1nccn1-c1ccccc1 5.01 µM, CC(C)C(NC(=O)C12CC3CC(CC(C3)C1)C2)C(=O)NC1=NCCS1 (centres undefined) 15.8 µM, C[C@@H](C(=O)NCCc1c[nH]c2ccccc12)[C@@H]1C[C@@]1(C)[C@@H](NC(=O)OCc1ccccc1)c1ccccc1 3.16 µM, COc1cccc(Cn2c(=O)c(-c3cccs3)nc3cnc(OC)nc32)c1 3.98 µM, COC(=O)C/C=C\[C@@H](C)[C@@H](/C=N\OC[C@@H](O)COCc1ccco1)NS(=O)(=O)c1ccc(C)cc1 3.16 µM, COc1ccc(CNc2cc(-c3ccccc3OC)ncn2)c(OC)c1 6.31 µM, CN1CCC(=NNC(=O)CSCc2ccccc2)CC1 17.8 µM, Cc1[nH]c(=O)c(C(=O)/C=C/c2ccccc2F)c2c1CCCC2 11.2 µM, Cc1ccc(C(C(=O)NCc2ccco2)N(C(=O)CNC(=O)c2cccs2)c2ccc(C)cc2C)cc1 (centres undefined) 1 µM, Cc1cc(C(=O)N[C@H](c2ccccc2)[C@@]2(C)C[C@@H]2[C@@H](C)C(=O)Nc2ccc3ccccc3c2)n(C)n1 0.794 µM, COc1ccc2c(Cl)c(C(=O)NCCCn3ccnc3)sc2c1Cl 0.501 µM, C[C@H]1CC[C@H]2C(=O)N[C@H](Cc3ccccc3)C(=O)N2[C@@H]1c1ccccc1 2.51 µM, CCc1ccccc1NC(=O)C(C)n1nc([N+](=O)[O-])c(Br)c1C (centres undefined) 25.1 µM, COc1ccc(NC(=O)N2CCCC3(CCN(S(=O)(=O)c4ccccc4)CC3)C2)cc1 7.94 µM, CCOc1ccc(C(C)=O)cc1N1C(=O)C2C3C=CC(C3=C(C)C)C2C1=O (centres undefined) 11.2 µM, COC(=O)[C@H](C)[C@@H]1C[C@@]1(C)[C@@H](NC(=O)OCc1ccccc1)c1ccccc1 10 µM, COc1cccc(Nc2ncc3nc(C)c(=O)n(CCc4ccccc4)c3n2)c1 7.94 µM, COCCNc1ncncc1-c1c(C)noc1C 5.01 µM, CCN(CC)CCCNC(=O)C1CCC(=O)N(c2ccc(OC)cc2)C1c1ccc(F)cc1 (centres undefined) 15.8 µM, Cc1cccc(NC(=O)CCCN2C(=O)c3cccc4cccc(c34)C2=O)c1 2.24 µM, O=S(=O)(c1ccccc1)N1N=C(c2cccs2)CC1c1ccc(Br)cc1 (centres undefined) 2 µM, O=S(=O)(c1ccccc1)N1CCC[C@@]2(CCN(c3ccccc3)C2)C1 5.01 µM, COc1ccccc1NC(=S)NCCc1ccccc1 11.2 µM, Cn1nc(C(F)(F)F)c(C(=O)Nc2ccc(F)cc2F)c1Sc1cccc(C(F)(F)F)c1 6.31 µM, COc1ccc(NS(=O)(=O)c2ccc(NC(=O)c3cnn4c(C(F)F)cc(-c5ccc(C)cc5)nc34)cc2)cc1 1.26 µM, CCOC(=O)c1c(C)[nH]c(C)c1C(=O)COC(=O)c1ccc(S(=O)(=O)N(CC)CC)cc1 0.282 µM, Cc1cc(C)c(S(=O)(=O)NCC2CCC(C(=O)NCc3ccc4c(c3)OCO4)CC2)c(C)c1 (centres undefined) 0.891 µM, COc1ccc(O[C@H]2C=C[C@@H](c3ccccc3)O[C@H]2CO/N=C(/C)CCC(=O)OC[C@@H]2O[C@H](c3ccccc3)C=C[C@@H]2Oc2ccc(OC)cc2)cc1 3.98 µM, COc1ccc(O[C@H]2C=C[C@@H](c3ccccc3)O[C@H]2CO/N=C2/c3cc(OC)ccc3O[C@@H](c3cccc(OC)c3)[C@H]2O)cc1 3.16 µM, COc1cccc(-c2nc(NC3CC3)c3ccccc3n2)c1 1.26 µM, COc1ccc(Cn2nnnc2C(c2ccccc2Cl)N2CCC(C(N)=O)CC2)cc1 (centres undefined) 12.6 µM, c1ccc(-n2cnc3cc(NCc4cccs4)ccc32)cc1 7.08 µM, COc1cccc([C@H]2Oc3ccc(OC)cc3/C(=N\O[C@@H](C)c3cn([C@H](CO)Cc4ccccc4)nn3)[C@@H]2O)c1 3.16 µM and 3.98 µM, COc1ccc(CNC(=O)C(c2ccc(C)cc2)N(Cc2cccs2)C(=O)c2ccc3c(c2)OCCO3)cc1 (centres undefined) 1 µM, C=CCOC(=O)/C(=C\c1cccc2ccccc12)NC(=O)c1ccccc1 0.2 µM, CCCOc1ccc(C(=O)NNC(=S)NC(=O)c2cc(-c3ccccc3)nc3ccccc23)cc1 8.91 µM, CCC(Sc1nc2cc3c(cc2c(=O)n1Cc1ccco1)OCO3)C(=O)Nc1ccccc1OC (centres undefined) 1.58 µM, O=S(=O)(N/N=C\c1ccc2c(c1)OCO2)c1ccc(Cl)cc1 3.98 µM, Cc1cccc(NC(=O)N(Cc2nc3ccccc3c(=O)[nH]2)C2CCCC2)c1 15.8 µM, COc1ccc(Oc2ncc3nc(-c4cc(F)cc(F)c4)c(=O)n(C)c3n2)cc1 5.01 µM, CC(C)[C@H](N)c1nnc(SCc2ccc(Cl)cc2)o1 1.58 µM

activity, negative = inhibition, inactive:
Oc1cc(CN2COc3ccccc32)c(O)cc1CNC1CCCCC1 -5.1% [at 11.4 µM], COc1ccc2c(c1OC)C(=O)OC2Nc1ncccc1C (centres undefined) -2.44% [at 2.29 µM], CC(=O)OC[C@@H]1O[C@@H](O/N=C2/C[C@@H](O)[C@@H](O)[C@@H]3[C@@H]4C(=O)N(C5CCCCC5)C(=O)[C@H]4CC[C@H]23)[C@H](OC(C)=O)[C@H](OC(C)=O)[C@@H]1OC(C)=O -4% [at 11.4 µM], Nc1nc(N)c2[nH]cnc2n1 (tested in a mixture with another compound) -3.42% [at 11.4 µM], CCCCN1C2=NCCCN2c2ccccc21 7.3% [at 11.4 µM], CC(=O)Nc1ccc(NC2=Nc3ccccc3N3C2=Nc2c(c(C)nn2-c2ccccc2)C3c2ccccc2)cc1 (centres undefined) -15.2%, O=C(Nc1ccccc1N1CCOCC1)c1ccc([N+](=O)[O-])cc1 -2.07%, COc1cc(OC)cc(C(=O)NC(=S)Nc2ccc(Cl)c(C(=O)O)c2)c1 -26.3%, c1ccc([C@H](CCN2CCCC2)c2ccccn2)cc1 -2.32% [at 11.4 µM], CC(C)OC(=O)CSc1nc(-c2ccc(F)cc2)nc2ccc(F)cc12 -10.7%, CS(=O)(=O)Nc1cccc(-c2nc(N3CCNCC3)c3ccccc3n2)c1 -27.7%, Cc1cc(NC(=O)c2ccccc2Cl)no1 -14.3%, CCCCN(C)S(=O)(=O)c1ccc(C(=O)Nc2nnc(CSC)o2)cc1 24%, C[N+](C)(C)c1ccc([C@H](N)C(=O)O)cc1 1.95% [at 11.4 µM], CCOC(=O)N1CCN(C(=O)c2ccc(Cl)c(S(=O)(=O)N3CCOCC3)c2)CC1 -3.04% [at 2.29 µM], Cn1c(CCC(=O)Nc2ccc(N3CCOCC3)cc2)nc(=O)c2ccccc21 -13.8% [at 11.4 µM], O=C(CSc1nc2ccccc2s1)c1sc2sc3ccccc3[n+]2c1O -12.2% [at 11.4 µM], CCOC(=S)SCC(=O)O -14.7% [at 11.4 µM], O=C(O)CSSCC(=O)O -6.12% [at 11.4 µM], CCNc1nc(NCC)nc(N(C)N)n1 -10.2%, CN(CCO)Cc1ncccc1O -9.73% [at 11.4 µM], CC(=O)/C=C/c1ccc2ccccc2n1 -12.5%, O=C1C=C(NCC2CCCO2)C2(CCCCC2)O1 (centres undefined) -10.6%, O=C(O)C1CCN(c2c([N+](=O)[O-])cc(C(F)(F)F)cc2[N+](=O)[O-])CC1 4.13%, CCCCn1cnc2c(cnn2-c2ccc(F)cc2)c1=O -2.78%, Nc1ccc(C(=O)C[C@H](N)C(=O)O)cc1O -6.46% [at 11.4 µM], CO[C@@H](C(C)C)[C@@H](C)[C@@H]1OC(=O)C[C@@H]1O -9.77% [at 11.4 µM], COC(=O)C(C)(C(=O)OC)c1ccc([N+](=O)[O-])cn1 -3.67%, O=C(O)[C@H]1CCCNC1 -8.58%, O=c1c(Cc2ccccc2)c(O)nc2n1CCS2 -2.9% [at 2.29 µM], O=C(C[C@@H](c1ccccc1)N1CCCCC1)c1ccccc1 -9.31% [at 11.4 µM], O=C1c2ccccc2NC(c2ccc(Cl)cc2Cl)N1O (centres undefined) -28.7%, CC(=O)c1c(O)cc(=O)n(-c2ccccc2)c1-c1ccc(C)cc1 -6.63%, Cn1c(C(=O)O)c(CC(=O)NCC2COc3ccccc3O2)c2ccccc21 (centres undefined) -8.31% [at 11.4 µM], C/C(=N/NC(=O)Cc1cccn1C)c1ccccc1 -28.1%, NC(=O)Nc1n[nH]c(-c2ccccc2)n1 -3.37% [at 11.4 µM], O=C(O)c1nn(-c2ccc(Cl)cc2)c2c1C(=O)c1ccccc1C2=O -4.55% [at 11.4 µM], CC(C)CC(=O)N1CCC(N2CCN(c3ccccc3)CC2)CC1 6.02% [at 2.29 µM], CC1CCN(C(=O)C2CCN(S(=O)(=O)c3cccc4nonc34)CC2)CC1 -12%, Cc1ccc(C)c(NC(=O)C2CC3c4ccccc4C2c2ccccc23)c1 (centres undefined) -27.2% [at 2.29 µM], CCOC(=O)C(NC(C)=O)C(=O)O (centres undefined) 1.64%, COc1ccc(O[C@H]2C=C[C@@H](c3ccccc3)O[C@@H]2CO/N=C(\C)CCN2CCc3nc(-c4ccccc4)c(-c4ccccc4)cc3C2)cc1 -57.3% [at 11.4 µM], CC(C)=CCc1c(C)nc2ccccc2c1C(=O)O 3.07%, CCC1C(=O)N=C(SCC(=O)Nc2ccc(C(=O)OC)cc2)NC1=O (centres undefined) 13.9%, COC(=O)c1ccc(NC(=O)C2CCCCC2C(=O)O)cc1 (centres undefined) 7.03%, CCC(CC)C(=O)NCCN1CCN(C(=O)C(CC)CC)CC1 2.98% [at 2.29 µM], CCOC(=O)C(C)(C)[C@H](O)C(C)C 2.08% [at 11.4 µM], CC(=O)N1CCN(c2nc(C)nc3sc4c(c23)CCC(C)C4)CC1 (centres undefined) -28.1%, Cc1cc(N2C(=O)C(O)=C(C(=O)c3ccco3)C2c2ccc(O)cc2)no1 (centres undefined) -0.524%, COCCN1C(=O)C(=O)/C(=C(/O)c2cccc(OC)c2)C1c1ccc(C)o1 (centres undefined) -3.3%
